Publication PMC12136788
Over roughly 24,000 sequences, “enrichment r” has its median near 0.99; the highest 2% begin near 3.7. Only a sample is shown.

B1: 12329608_12331292_3055_3pUTR_ENSMUSG00000032625_ENSMUST00000046121|mouse|control|control (ssRNA)
RNA: GGGAGUUCUACAGUCCGACGAUCGAGGGUACAAAUGAGAGUUUUUACAUUUUUCCUUCUUUUUACUUUUCCCAACAAUAGCACGCUUUCUGGUCCUAACUGCACCGCAGUCUCCGUUGCAUGAAGAAAACUUGGACCAGCUGGCAACAGAGGAUUGAGCAUCA
B2: chr7:28421298:28421299:+_ENSMUSG00000004056_ENSMUST00000051356|mus_hu|FALSE|FALSE (ssRNA)
RNA: GGGAGUUCUACAGUCCGACGAUCCAUCAUCUCGUACAUGACCACACCCAGCCCCCACCAGUCCACGGCCCGGCCAUAGUCAUUGUCCUCCAGCACCUCAGGCGCCAGGUACUCCGGGGUCCCACAGAAGGUUUUCAUGGUGGCCAACAGAGGAUUGAGCAUCA
B3: chr7:151048522:151048523:+_ENSG00000013374_ENST00000566856|hu_mus|hu_hu_hu_mus_True|48_108 (ssRNA)
RNA: GGGAGUUCUACAGUCCGACGAUCCUGCUUCUUAUUUAUUACGAUCUUGAUGUAAUUUUCUUGAAAUCCGAAAGUUUCAGCUAUUUGGGACCUCAGUUCUCUACCAGUGACAUGCAAGCGGGUCUCCAACAAGCUUUUCUUAUCCAACAGAGGAUUGAGCAUCA
B4: chr7:52357369:52357370:-_ENSMUSG00000003420_ENSMUST00000003512|mus_hu|FALSE|FALSE (ssRNA)
RNA: GGGAGUUCUACAGUCCGACGAUCGUGCUCCCGCAGGCGGUGCGGGCAGGAGAAUAGCAGGAAGGUGAGCUCCUUGUUGGCCGCCUUGUCCUGCUGCUGCCACCGCUGACUGAUAGCCAGGGCCUCGGGCCAGUCCCCACCCCACAACAGAGGAUUGAGCAUCA
B5: chr5:132440482:132440483:+_ENSG00000170606_ENST00000304858|hu_hu|FALSE|FALSE (ssRNA)
RNA: GGGAGUUCUACAGUCCGACGAUCUUAAAGCAUAAUUAGAGCUCCUGCCAUGUAAGUCAUAAUGAAAAGUCUGCUGGAUAGCUAGAGCUGUAGCUAUAGCUCAACUUUCCAAAACAAACUUAUUCUUGUAGACACAUGGUUAAACAACAGAGGAUUGAGCAUCA
B6: chr8:101271117:101271118:-_ENSG00000034677_ENST00000519449|hu_mus|motif|central (ssRNA)
RNA: GGGAGUUCUACAGUCCGACGAUCGCAAUCACUGGAGCCGUGACUACAGGACGUUCUCAUGCUUUCUAAGUCUGAGCAGCGGAAUUCAGAAAAAUGACUGGAGUGGGAAUCUGCUACAGACGGCAUGCUGUCACUGAGGGAUGGCAACAGAGGAUUGAGCAUCA
B7: 46683936_46684056_841_CDS_ENSMUSG00000033319_ENSMUST00000036226|mouse|control|control (ssRNA)
RNA: GGGAGUUCUACAGUCCGACGAUCUCGAAGAGGAGUUGAGUUGGUUAAAGUCGUGUUGUUGACAGAUGCUCCGUGAUUUAACAAAGACUGGACAACCUUCAGAUGUCCUGCUGCAGAAGCGGCCCAUAAAGGGGGGGCCCCCUCCAACAGAGGAUUGAGCAUCA
B8: chr22:36164377:36164378:-_ENSG00000100320_ENST00000405409|hu_mus|FALSE|FALSE (ssRNA)
RNA: GGGAGUUCUACAGUCCGACGAUCACGGCCCUCUACCACGGUGCCGUGCAAUUUCUCCCUGGCCCUGUCUGCAUCAGCACUAUUCUCGAAAGUUACGAACCCGAAUCCCUUGGAGCCGCGCUCAUUAAAGAUUAUUUCCACAUCCAACAGAGGAUUGAGCAUCA
B9: chr17:3572670:3572671:+_ENSG00000127774_ENST00000248378|hu_hu|FALSE|FALSE (ssRNA)
RNA: GGGAGUUCUACAGUCCGACGAUCGUAGGUGAAGAGGCCCCCGAUGAGGCCUCCUGUAAAGAGAGGUCUCCGUGAUUUGAAAUAUUUGUUCCACCUCCUUCCCGCCUUGAGAAUGAGGAGCAGGGAGAGCAGGACGGAGGCGAGCAACAGAGGAUUGAGCAUCA
B10: chr2:47387770:47387771:-_ENSG00000143933_ENST00000272298|hu_mus|hu_hu_hu_mus_True|1_38 (ssRNA)
RNA: GGGAGUUCUACAGUCCGACGAUCAAGGUUUAAGGACAAUGACAGUAAGAUAAGGGAAGAAAACAUGGAGGAAUGAAGUCCUAAUUACUAUACAUGCAUAUUUUUUUACAGUAGGGGGGGGGAACCUUUUACAGAUAUUACAAACAACAGAGGAUUGAGCAUCA
B11: chr9:35286173:35286174:+_ENSMUSG00000038119_ENSMUST00000042842|mus_mus|FALSE|FALSE (ssRNA)
RNA: GGGAGUUCUACAGUCCGACGAUCAGUAUUAUUGUUACUUGAUGGAACAUACGUCCAUUUCAGCAUGAUCUGAGUGUCGCUAACAGCCUCUGUGUAUGCGAUGUGAGGUCCAGUUAUUGGGCGAUUGGAAAAACGAUUUGGGAACAACAGAGGAUUGAGCAUCA
B12: chrX:98862621:98862622:+_ENSMUSG00000034160_ENSMUST00000044475|mus_hu|mus_mus_mus_hu_False|58_88 (ssRNA)
RNA: GGGAGUUCUACAGUCCGACGAUCCUGCAUCUCCUUUAGAGUGUUUCCCAUAUUGGAGUAGGCAUCAGCAAAGGUAGGACUAAUUCGAAUAGCCUCCUUAUAAUGCAUCAGAGCUUCCUGCAGUUUUCCCUGCUGCUGCAGUACCAACAGAGGAUUGAGCAUCA
B13: chr2:32089778:32089779:+_ENSMUSG00000039262_ENSMUST00000036691|mus_hu|FALSE|FALSE (ssRNA)
RNA: GGGAGUUCUACAGUCCGACGAUCUAAACAAGCUGCACAUUACACCUCUAGCCAUCGUCUGCCCUUUCAAAUAUCUGGUCUACAUGGAAAGACAAAGAGGAAAGGCCAAAACAUAAACAAAAGGAAACAAAAACAAAACACAACCAACAGAGGAUUGAGCAUCA
B14: chr5:28742860:28742861:+_ENSMUSG00000048271_ENSMUST00000114884|mus_mus|FALSE|FALSE (ssRNA)
RNA: GGGAGUUCUACAGUCCGACGAUCAGAAUCUCUUGAAAAAGAAAAGGUGAGAUUUCCUCCUCAAGAAGAGUAUCAAUAUAAUAAGGAUUUAACAAAUGUGGCCAAGCCAAGGGCAGCAUAAGGUUAUGUUCAGGUAAGCAGCUGCAACAGAGGAUUGAGCAUCA

These binders were tested against T1, UNK ZnF1-3 (human, UniProt Q9C0B0 31-174) (assay: nsRBNS (natural sequence RNA bind-n-seq); RBNS binding buffer (assumed for nsRBNS): 25 mM Tris pH 7.5, 150 mM KCl, 3 mM MgCl2, 0.01% Triton X-100, 500 ug/ml BSA, 20 U/ml SUPERase-In, 4 C; UNK is unkempt and MSI1 is Musashi-1; names of the RNAs are library labels; protein concentration not given here; high values mean tight binding).
T1 sequence: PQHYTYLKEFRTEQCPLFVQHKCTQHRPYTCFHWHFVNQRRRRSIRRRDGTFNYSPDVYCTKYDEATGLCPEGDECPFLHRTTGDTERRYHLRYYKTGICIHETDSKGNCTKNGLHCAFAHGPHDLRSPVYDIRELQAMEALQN

In order of rising binding signal:
1. B1  0.4 enrichment R
2. B5  0.424 enrichment R
3. B3  0.712 enrichment R
4. B4  0.754 enrichment R
5. B12  0.89 enrichment R
6. B11  0.899 enrichment R
7. B9  1.1 enrichment R
8. B8  1.19 enrichment R
9. B7  1.3 enrichment R
10. B6  1.45 enrichment R
11. B14  1.72 enrichment R
12. B2  1.8 enrichment R
13. B10  2.41 enrichment R
14. B13  2.59 enrichment R
